Reference: PubChem BioAssay (NCATS)
Records with an inconclusive call do not appear. Active and inactive are the calls of the source. Calls follow the shape of the dose curve; as a rule, active = well fitted curve in the direction sought with a large enough effect; inconclusive = small, poorly fitted or top-dose-only effect, or another doubt; inactive = no such curve, though single readings can be large; an effect the other way counts as inactive or inconclusive.

Legend:
HaCat = assay: Cytotoxic Profiling of Annotated Libraries Using Quantitative High-Throughput Screening (AID 1296008); conditions: Five cell lines viability, CellTiter-Glo ATP luminescence, 48-72 h; max response: hits give low values; also: nearly all actives have a fitted effect of over 60% in size
Outline: (§1)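 Cytotoxicity was measured as CellTiter-Glo ATP luminescence, read after 10 min at room temperature. Compound treatment of the cells lasted 48 or 72 hr at 37 degrees Celsius in a qHTS format.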

KB-3-1 = assay: as above; conditions: Five cell lines viability, CellTiter-Glo ATP luminescence, 48-72 h; max response: hits give low values
Outline: as §1

NIH3T3 = assay: as above; conditions: Five cell lines viability, CellTiter-Glo ATP luminescence, 48-72 h; max response: hits give low values
Outline: as §1

C33A = assay: Primary qHTS to identify gynecologic anti-cancer compounds using libraries of approved drugs and bioactive compounds (AID 1345084); conditions: Gynecologic cancer cell panel viability, ATPlite luminescence, 48 h; series mostly up to 57.5 µM; also: nearly all actives have a fitted effect of over 55% in size
Outline: (§2)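 48 h compound exposure at 37 C, 5% CO2; five-point qHTS. ATPlite luminescence readout of cell ATP.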

CAOV3 = assay: as above; conditions: Gynecologic cancer cell panel viability, ATPlite luminescence, 48 h; series mostly up to 57.5 µM
Outline: as §2

CASKI = assay: as above; conditions: Gynecologic cancer cell panel viability, ATPlite luminescence, 48 h; series mostly up to 57.5 µM
Outline: as §2

Es-2 = assay: as above; conditions: Gynecologic cancer cell panel viability, ATPlite luminescence, 48 h; series mostly up to 57.5 µM
Outline: as §2

HeLa = assay: as above; conditions: Gynecologic cancer cell panel viability, ATPlite luminescence, 48 h; series mostly up to 57.5 µM
Outline: as §2

Hek293T = assay: as above; conditions: Gynecologic cancer cell panel viability, ATPlite luminescence, 48 h, control line for the selectivity index; series mostly up to 57.5 µM
Outline: as §2

JEG-3 = assay: as above; conditions: Gynecologic cancer cell panel viability, ATPlite luminescence, 48 h; series mostly up to 57.5 µM
Outline: as §2

OV90 = assay: as above; conditions: Gynecologic cancer cell panel viability, ATPlite luminescence, 48 h; series mostly up to 57.5 µM
Outline: as §2
% is scaled to controls: 0 for no effect and ±100 for the full control effect; potency is read from the fitted curve at half-maximal effect.

C=C1C[C@]23C[C@H]1CC[C@H]2[C@]1(C)CCC[C@@](C)(C(=O)O)[C@H]1[C@@H]3C(=O)O
inactive: max response (HaCat) -5.4% | max response (KB-3-1) 0.882% | max response (NIH3T3) 2.88% | Potency (C33A) | Potency (CAOV3) | Potency (CASKI) | Potency (Es-2) | Potency (HeLa) | Potency (Hek293T) | Potency (JEG-3) | Potency (OV90)

CC(=O)OC1CC2(C)C3=CCC4(C)C5C(O)C(O)C(C(C)C)C5(C)CCC4(C)C3CCC2C(C)(C)C1OC1OC(CO)C(O)C(O)C1O (centres undefined)
inactive: max response (HaCat) -3% | max response (KB-3-1) 2.57% | max response (NIH3T3) 4.87% | Potency (C33A) | Potency (CAOV3) | Potency (CASKI) | Potency (Es-2) | Potency (HeLa) | Potency (Hek293T) | Potency (JEG-3) | Potency (OV90)

CC(C)=CCC[C@](C)(O[C@@H]1O[C@H](CO[C@@H]2O[C@H](CO)[C@@H](O)[C@H](O)[C@H]2O)[C@@H](O)[C@H](O)[C@H]1O)C1CC[C@]2(C)[C@@H]1[C@H](O)CC1[C@@]3(C)CC[C@H](O[C@@H]4O[C@H](CO)[C@@H](O)[C@H](O)[C@H]4O[C@@H]4O[C@H](CO)[C@@H](O)[C@H](O)[C@H]4O)C(C)(C)[C@@H]3CC[C@]12C (some centres undefined)
inactive: max response (HaCat) 3.42% | max response (KB-3-1) -1.36% | max response (NIH3T3) 4.71% | activity change, negative = cytotoxicity (C33A) 0.112% [at 11.6 µM] | activity change, negative = cytotoxicity (CAOV3) 10.1% [at 11.6 µM] | activity change, negative = cytotoxicity (CASKI) 27.8% [at 11.6 µM] | activity change, negative = cytotoxicity (Es-2) -0.241% [at 11.6 µM] | activity change, negative = cytotoxicity (HeLa) -0.531% [at 11.6 µM] | activity change, negative = cytotoxicity (Hek293T) -3.2% [at 11.6 µM] | activity change, negative = cytotoxicity (JEG-3) -5.88% [at 11.6 µM] | activity change, negative = cytotoxicity (OV90) 2.46% [at 11.6 µM]

CC1(C)CC[C@]2(C(=O)O[C@@H]3O[C@H](CO)[C@@H](O)[C@H](O)[C@H]3O)CC[C@]3(C)C(=CCC4[C@@]5(C)C[C@@H](O)[C@H](O)C(C)(C)C5CC[C@]43C)C2[C@@H]1O (some centres undefined)
inactive: max response (HaCat) 2.98% | outcome (KB-3-1) | max response (NIH3T3) -3.15% | Potency (C33A) | Potency (CAOV3) | Potency (CASKI) | Potency (Es-2) | Potency (HeLa) | Potency (Hek293T) | Potency (JEG-3) | Potency (OV90)

CCCn1c(=O)c2[nH]c(-c3ccc(OCC(=O)O)cc3)nc2n(CCC)c1=O
inactive: max response (HaCat) -4.84% | outcome (KB-3-1) | max response (NIH3T3) -3.27% | Potency (C33A) | Potency (CAOV3) | Potency (CASKI) | Potency (Es-2) | Potency (HeLa) | Potency (Hek293T) | Potency (JEG-3) | Potency (OV90)

O=C(CCCCN1CCOCC1)Nc1ccc(-c2cccnc2)cc1
inactive: max response (HaCat) -1.44% | max response (KB-3-1) 3.7% | max response (NIH3T3) 4.47% | Potency (C33A) | Potency (CAOV3) | Potency (CASKI) | Potency (Es-2) | Potency (HeLa) | Potency (Hek293T) | Potency (JEG-3) | Potency (OV90)

CC12CCC(C(OC3OC(COC4OCC(O)(CO)C4O)C(O)C(O)C3O)C1)C(C)(C)O2 (centres undefined)
inactive: max response (HaCat) -11.8% | max response (KB-3-1) 1.72% | max response (NIH3T3) 0.27% | Potency (C33A) | Potency (CAOV3) | Potency (CASKI) | Potency (Es-2) | Potency (HeLa) | Potency (Hek293T) | Potency (JEG-3) | Potency (OV90)

Nc1ncnc2c1ncn2CCNCCCCCO
inactive: max response (HaCat) -23.1% | outcome (KB-3-1) | max response (NIH3T3) -0.352% | Potency (C33A) | Potency (CAOV3) | Potency (CASKI) | Potency (Es-2) | Potency (HeLa) | Potency (Hek293T) | Potency (JEG-3) | Potency (OV90)

OC/C=C/c1ccc(O[C@@H]2O[C@H](CO)[C@@H](O)[C@H](O)[C@H]2O)cc1
inactive: max response (HaCat) 4.35% | max response (KB-3-1) 3.13% | max response (NIH3T3) -0.785% | Potency (C33A) | Potency (CAOV3) | Potency (CASKI) | Potency (Es-2) | Potency (HeLa) | Potency (Hek293T) | Potency (JEG-3) | Potency (OV90)

O=C(COc1cccc2c(=O)[nH]ccc12)c1ccccc1
inactive: max response (HaCat) -15.5% | max response (KB-3-1) 7.28% | max response (NIH3T3) 1.93% | Potency (C33A) | Potency (CAOV3) | Potency (CASKI) | Potency (Es-2) | Potency (HeLa) | Potency (Hek293T) | Potency (JEG-3) | Potency (OV90)

CC1=CCC(C(C)(C)O[C@@H]2O[C@H](CO[C@@H]3O[C@@H](C)[C@H](O)[C@@H](O)[C@H]3O)[C@@H](O)[C@H](O)[C@H]2O)CC1 (some centres undefined)
inactive: max response (HaCat) 1.99% | outcome (KB-3-1) | max response (NIH3T3) 2.56% | Potency (C33A) | Potency (CAOV3) | Potency (CASKI) | Potency (Es-2) | Potency (HeLa) | Potency (Hek293T) | Potency (JEG-3) | Potency (OV90)

CC(=O)/C=C/[C@H]1[C@](C)(O)[C@@H](O)[C@H](OC(C)=O)C2C(C)(C)CCC[C@@]21C (some centres undefined)
inactive: max response (HaCat) -21.7% | outcome (KB-3-1) | max response (NIH3T3) -10.6% | Potency (C33A) | Potency (CAOV3) | Potency (CASKI) | Potency (Es-2) | Potency (HeLa) | Potency (Hek293T) | Potency (JEG-3) | Potency (OV90)

CC(C)c1cc(C(=O)N2CC[C@@H](NC(=O)C3CC3)C2)n[nH]1
inactive: max response (HaCat) 0.869% | max response (KB-3-1) 2.09% | max response (NIH3T3) -14.5% | Potency (C33A) | Potency (CAOV3) | Potency (CASKI) | Potency (Es-2) | Potency (HeLa) | Potency (Hek293T) | Potency (JEG-3) | Potency (OV90)

O=C(NCC(O)CO)c1ccncc1Nc1ccc(I)cc1F (centres undefined)
active: Potency (HaCat) 18.4 µM | Potency (NIH3T3) 7.31 µM | Potency (Es-2) 2 µM | Potency (OV90) 0.0794 µM
inactive: outcome (KB-3-1) | Potency (C33A) | Potency (CAOV3) | Potency (CASKI) | Potency (HeLa) | Potency (Hek293T) | Potency (JEG-3)
